Reference: PubChem BioAssay AID1159580 (chemical genetic matrix, 2015)
About 2,000 (36%) of roughly 5,500 compounds were called active. Not shown: some 18% with an inconclusive outcome. No stated cut-off is given here; in the data, active means normalized growth mostly below about 0.91 (no sharp cut-off); inconclusive means no clear call, values can overlap the other calls; inactive means mostly above about 0.92. The list shows a part of the results.

Assay: chemical genetic growth profiling, strain panel (AID 1159580);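 further: tested at 20 µM; growth read once vehicle control cultures reached saturation at 30 °C; 1 = growth at the plate median or of vehicle wells; lower values mean less growth of the strain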
Details: growth OD
[1] = S. cerevisiae deletion strains, locus YAL013W, strain DEP1, active compounds read low
[2] = S. cerevisiae deletion strains, locus YBR229C, strain ROT2, active compounds read low
[3] = S. cerevisiae deletion strains, locus YDL101C, strain DUN1, active compounds read low
[4] = S. cerevisiae deletion strains, locus YDR150W, strain NUM1, active compounds read low
[5] = S. cerevisiae deletion strains, locus YEL061C, strain CIN8, active compounds read low
[6] = S. cerevisiae deletion strains, locus YGR078C, strain PAC10, active compounds read low
[7] = S. cerevisiae deletion strains, locus YHR030C, strain SLT2, active compounds read low
[8] = S. cerevisiae deletion strains, locus YHR087W, strain rtc3, active compounds read low
[9] = S. cerevisiae deletion strains, locus YJR043C, strain POL32, active compounds read low
[10] = S. cerevisiae deletion strains, locus YJR075W, strain HOC1, active compounds read low
[11] = S. cerevisiae deletion strains, locus YLR039C, strain RIC1, active compounds read low
[12] = S. cerevisiae deletion strains, locus YLR058C, strain SHM2 (second series), active compounds read low
[13] = S. cerevisiae deletion strains, locus YLR085C, strain ARP6, active compounds read low
[14] = S. cerevisiae deletion strains, locus YLR262C, strain YPT6, active compounds read low
[15] = S. cerevisiae deletion strains, locus YML094W, strain GIM5, active compounds read low
[16] = S. cerevisiae deletion strains, locus YMR219W, strain ESC1, active compounds read low
[17] = S. cerevisiae deletion strains, locus YNL153C, strain GIM3, active compounds read low
[18] = S. cerevisiae deletion strains, locus YNL298W, strain CLA4 (second series), active compounds read low
[19] = S. cerevisiae deletion strains, locus YNL322C, strain KRE1, active compounds read low
[20] = S. cerevisiae deletion strains, locus YNR030W, strain Alg12, active compounds read low
[21] = S. cerevisiae deletion strains, locus YPL055C, strain LGE1, active compounds read low
[22] = S. cerevisiae deletion strains, locus YPL241C, strain CIN2, active compounds read low
[23] = S. cerevisiae deletion strains, locus YPR135W, strain CTF4, active compounds read low

Measured: normalized growth

Nc1ccc(Sc2cc(Cl)ccc2Cl)nc1
active: [2] 0.906 | [6] 0.911 | [7] 0.341 | [8] 0.898 | S. cerevisiae deletion strains, locus YJL187C, strain SWE1, active compounds read low 0.928 | [10] 0.827 | S. cerevisiae deletion strains, locus YKL190W, strain CNB1, active compounds read low 0.762 | [11] 0.398 | [12] 0.929 | [13] 0.383 | [14] 0.348 | [15] 0.828 | S. cerevisiae deletion strains, locus YMR307W, strain GAS1, active compounds read low 0.454 | [18] 0.781 | [20] 0.785 | S. cerevisiae deletion strains, locus YOL006C, strain TOP1, active compounds read low 0.594 | [22] 0.737 | [23] 0.497
inactive: [1] 0.947 | S. cerevisiae deletion strains, locus YCL061C, strain MRC1, active compounds read low 0.958 | [3] 0.963 | [4] 0.843 | [5] 0.916 | [9] 0.932 | [16] 0.958 | [17] 0.934 | [19] 0.97 | [21] 0.99

Cc1noc(C)c1C(=O)N1CCOCC1
inactive: [1] 1 | [2] 0.998 | [3] 1 | [4] 0.971 | [5] 1.01 | [6] 1 | [7] 1.07 | [8] 1 | [9] 1 | [10] 1 | [11] 1.03 | [12] 1 | [13] 1.04 | [14] 1.01 | [15] 1.02 | [16] 0.993 | S. cerevisiae deletion strains, locus YMR263W, strain SAP30, active compounds read low 0.982 | [17] 0.996 | [18] 1.02 | [19] 0.995 | [20] 1.02 | [21] 1 | [22] 1.06 | [23] 1.02 | S. cerevisiae strains, strain wild type, active compounds read low 1.01

O=Cc1ccccc1O[C@@H]1O[C@H](CO)[C@H](O)[C@@H](O)[C@H]1O
inactive: [7] 1.06 | S. cerevisiae deletion strains, locus YHR079C, strain IRE1, active compounds read low 1.06 | S. cerevisiae deletion strains, locus YJL095W, strain BCK1, active compounds read low 0.996 | S. cerevisiae deletion strains, locus YJR066W, strain TOR1, active compounds read low 0.99 | S. cerevisiae deletion strains, locus YLR113W, strain HOG1, active compounds read low 1.03 | S. cerevisiae deletion strains, locus YNL183C, strain NPR1, active compounds read low 0.992 | S. cerevisiae deletion strains, locus YOR231W, strain MKK1, active compounds read low 1.06 | S. cerevisiae deletion strains, locus YPL256C, strain CLN2, active compounds read low 1.06
